The source of these data is ChEMBL document CHEMBL3988442, “University of Dundee, Small-Polar-MMV Screening Library” (2021).

The campaign covered roughly 48,000 compounds. About 13,000 (27%) showed an effect of 50% or more. The list shows a part of the results.

This assay concerns Wolbachia pipientis. The assay can be described thus: Anti-Wolbachia Cell-Based Screen. It is filed as functional. Further details: scale not given: in the data most compounds retested in dose-response had high values. The following applies: 5 µM.
As for `CS(=O)(=O)NCc1cc2n(n1)CCCN(Cc1ccc(Cl)s1)C2`, the “Percent Effect” value is 7.385%. The value for `COCCN1CCCC2(CCN(c3nccnc3N(C)C)C2)C1=O` (stereo not given) was -5.787%; that for `Cc1ccc(-c2nc(CCNCc3ccncc3)co2)cc1` was 83.41%; that for `Cc1cc(-c2cnn(CCNC(=O)c3cccnc3)c2C2CC2)on1.Cl` was -6.458%.

On to `COCCN1CC2(CCCN(C(=O)NCc3ccccc3)C2)CCC1=O` (stereo not given), for which the “Percent Effect” value is recorded as -41.75%.

Take `Cc1nc[nH]c1-c1nccn1CCN(C)S(C)(=O)=O`: the “Percent Effect” value amounted to -5.143%. The value for `Cc1cccc(N2CCCC3(C2)CN(S(=O)(=O)C2CC2)CCO3)c1.O=C(O)C(F)(F)F` (stereo not given) was -4.65%; that for `O=C(O)C(F)(F)F.c1ccc(N2CCOC3(CCCN(c4ncccn4)C3)C2)nc1` (stereo not given) was 84.77%; that for `Cc1ccc(S(=O)(=O)Cc2noc([C@@H]3C[C@@H](O)CN3C(C)C)n2)cc1` was -1.954%. The value for `CCN(CC)C(=O)c1nnn(Cc2ccccc2)c1OC` was 4.418%. In the case of `Cc1noc(-c2cccnc2N2CCN(c3cnn(C)c3)CC2)n1`, the “Percent Effect” value was -14.91%. To `CNC(=O)CN1C(=O)CCC12CCCN(Cc1ccccc1F)C2` (stereo not given) belongs -35.38%; to `COc1ccc(N2CCN(Cc3nc(CSC)no3)C(C)C2=O)cc1` (stereo not given), 106.8%; to `Cc1noc([C@@H]2CCO[C@@H]3CCN(C(=O)Cc4ccsc4)C[C@@H]32)n1`, 6.284%. To `Cc1nc(CN(C)C2CCN(Cc3cccc4c3OCCO4)C2)no1` (stereo not given) belongs 98.62%. To `CCn1c(N)nc2cc(C(=O)N3CCN(c4ccncc4)CC3)cnc21` belongs -2.234%; to `O=C(NCc1cccs1)c1nc2c(o1)CN(CC1CC1)C2.O=C(O)C(F)(F)F`, -6.948%; to `CCNC(=O)CCC(=O)NC1(c2cccc(Br)c2)CC1`, -12.14%. Turning to `N#Cc1cccc(CNc2cc(CO)ccc2Cl)c1`, the “Percent Effect” value was -41.9%.

In the case of `O=C(Cc1ccsc1)N1C[C@@H]2C[C@@H](c3nnc(C4CC4)o3)O[C@@H]2C1`, the “Percent Effect” value worked out at 1.752%.

On to `CN(C)Cc1cnc2n1CCN(C(=O)NC1CCCC1)CC2.O=C(O)C(F)(F)F`, for which the “Percent Effect” value is -15.13%. Regarding `COc1cccc(COCC(=O)N2CCCC(c3nncn3C)C2)c1` (stereo not given), the “Percent Effect” value stood at -0.5429%.

As to `O=C(CSC1=NS(=O)(=O)c2cc(F)ccc2N1)c1ccccc1`, the “Percent Effect” value was determined as 100.3%.

Take `O=C(CN1CCCC1COc1ccccc1)NCc1ccccn1` (stereo not given): the “Percent Effect” value is 90.25%. To `Cn1cnc2c1CCN(Cc1ccc(C(=O)N3CCCC3)cc1)C2` belongs 0.7019%; to `CS(=O)(=O)NCC(=O)N1CCCC1c1noc(C2CC2)n1` (stereo not given), -4.288%. To `CCCn1cc(C(=O)NCc2nnc(-c3ccc(C)nc3)o2)c(C)n1` belongs 141.9%. The value for `O=C(CSc1ccccc1Cl)NS(=O)(=O)c1ccc2c(c1)OCCO2` was 0.8211%; that for `COCCc1noc(CN(C)c2nc(C)cc(C)n2)n1` was 101%.

Consider `Cc1cnn(CC2CCCN2Cc2nc3ccccc3nc2C)c1` (stereo not given), for which the “Percent Effect” value was determined as 3.797%.

For the molecule `CNC(=O)C(NC(=O)CCc1cccc(OC2CCCC2)c1)C(C)C` (stereo not given), the “Percent Effect” value worked out at -3.816%. The value for `CC1CN(c2ccc(CNC(=O)NCCn3ccnc3)cn2)CCO1` (stereo not given) was -7.777%. In the case of `COCCN1CCN(CC(=O)NC2(C#N)CCCC2)CC1C` (stereo not given), the “Percent Effect” value came to 16.28%. To `CCC(CO)N(Cc1ccccn1)C(=O)c1ccc(C)c(Cl)c1` (stereo not given) belongs -8.3%. Take `CCC(=O)N1CCc2[nH]cnc2C12CCN(C(=O)CCS(C)(=O)=O)CC2`: the “Percent Effect” value is recorded as -8.696%. To `O=C(N[C@@H]1CN(Cc2ccc(F)c(F)c2)C[C@H]1O)c1cscn1` belongs 124.1%. The value for `Cc1nc(NCc2cccnc2)c2c(n1)c(C)nn2C` was -9.557%; that for `CC(=O)N1CCC2(CCCN(C(=O)CCN3CCCCC3)C2)C1` (stereo not given) was -26.8%; that for `CC(C)n1ccnc1CNC(=O)c1cccc(CCC(C)(C)O)c1` was 1.765%. Take `Cc1cc(C)n(C2CCCN(C(=O)c3cn4cccnc4n3)C2)n1` (stereo not given): the “Percent Effect” value stood at 140.9%. In the case of `O=C(CN1CCCC1c1nc(-c2ccccc2)no1)N1CCOCC1` (stereo not given), the “Percent Effect” value was 6.777%. To `CN(C)CCN1CCCC12CCN(C(=O)c1ccco1)CC2.O=C(O)C(F)(F)F.O=C(O)C(F)(F)F` belongs 96.22%; to `Cn1cc(CN(C(=O)C2COc3ccccc3C2)C2CC2)cn1` (stereo not given), -27.95%. The value for `O=C(O)C(F)(F)F.O=C1CC2(CCCCN2CC2CC2)CN1c1ccccc1` (stereo not given) was -2.383%; that for `CN(CCc1ccccc1)C1CCCN(Cc2nccn2C)C1` (stereo not given) was -2.668%; that for `OCCCN1CCc2onc(C(c3ccccc3)c3ccccc3)c2C1` was 6.435%. To `Cc1nsc(N2CCN(C(=O)Nc3ccc4[nH]ccc4c3)CC2)n1` belongs 0.5995%; to `O=C(O)C(F)(F)F.O=C(c1ccccn1)N1CC[C@H]2[C@H]1CCN2S(=O)(=O)C1CC1`, -10.64%; to `CC(C)c1noc(CNc2ccc(OC(F)F)cc2OC(F)F)n1`, -33.16%. On to `CC(C)=CCC1(CO)CCCN(Cc2nccs2)C1` (stereo not given), for which the “Percent Effect” value is given as 1.266%. The value for `CC(C)C(=O)N1CCCC1c1nc(N(C)C)ncc1-c1ccc(Cl)cc1` (stereo not given) was 126.5%. The value for `CC(C)CN(Cc1ccc(O)c(C(=O)O)c1)Cc1cnn(C)c1` was -4.31%. To `CCOCCCNC(=O)C1(C)CCC(=O)N1c1ccccc1F` (stereo not given) belongs 110.1%.

For `Cn1ccc(NC(=O)CN2CCC(Oc3cnccn3)CC2)n1`, the “Percent Effect” value is 107.4%. As for `CC(=O)NC1Cc2ccc(S(=O)(=O)NCCNc3ccccn3)cc2C1` (stereo not given), the “Percent Effect” value was 74.28%.
